A short description of test [1]: Validation of Assay for Modulators of Lamin A Splicing (AID 1459; active = well fitted curve in the direction sought with a large enough effect in the signal ratio; the % refers to the signal ratio;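 also: cells exposed to compound for two days before reading; 0% is about no effect; ratio rise marks activators and ratio drop marks inhibitors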). The following applies: Lamin A splicing dual RFP/GFP fluorescence reporter; series mostly up to 9.22 µM. In a few lines:
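Splicing correction is reported by an EGFP-containing lamin A minigene in stably transfected S3 HeLa cells, while DsRed2 controls for viability and nonspecific signal. Cells are exposed to compounds for 48 hrs before the GFP over RFP ratio is taken.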

Test [2] in a line: qHTS Assay for Lipid Storage Modulators (AID 1519; calls by dose curve; as to activity change, negative = inhibition: % is scaled to controls: 0 for no effect and ±100 for the full control effect). The following applies: Drosophila S3 cells, BODIPY lipid droplet/cell ratio, laser cytometry, cells loaded with oleic acid. In short, it runs like this:
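Cells seeded at 5,000 per well were treated with compounds over a concentration series and loaded with oleic acid (400 uM, as added). Lipid droplet fluorescence (488 nm excitation, 500-530 nm channel) was read by laser-scanning cytometry and normalized to 20 uM Triacsin C.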
(qHTS replaces the single test concentration by a dilution series.)

The nature of test [3]: Counterscreen for APE1 Inhibitors: Fluorescent Dye Displacement Validation Assay (AID 1707).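 Also: plate controls were ThO with dsDNA and no compound for no effect and ThO without dsDNA for full effect.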 The following applies: fluorescent dye displacement from DNA; series mostly up to 57.1 µM. In a few lines:
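Endpoint fluorescence read at 480 nm excitation / 540 nm emission; DNA-binding compounds lower signal by displacing 250 nM Thiazole Orange from 50 nM dsDNA containing a tetrahydrofuran abasic site, Tris-HCl pH7.5 buffer with NaCl and MgCl2.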

Test [4] addresses Endonuclease 4 (Escherichia coli (strain K12)) (UniProt P0A6C1). Description: Counterscreen for APE1 Inhibitors: qHTS Validation Assay for Inhibitors of Endonuclease IV (AID 1708). Also: % is scaled to controls: 0 for no effect and ±100 for the full control effect. The following applies: E. coli endonuclease IV, DNA cleavage fluorescence; series mostly up to 57.1 µM. In short, it runs like this:
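Incision of a double-stranded 50 nM TAMRA/BHQ-2 abasic substrate was followed kinetically (525/598 nm, reads every 60 s) after 15 min enzyme–compound preincubation with 2 nM EndoIV in pH 7.5 Tris buffer with MgCl2, DTT and Tween-20; concentration-response format.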

Test [5] is described as follows: qHTS for differential inhibitors of proliferation of Plasmodium falciparum line 7G8 (AID 1815).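 Also: potency is read from the fitted curve at half-maximal effect; parasite growth measured after three days of incubation.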 The following applies: Plasmodium falciparum 7G8 proliferation inhibition; series mostly up to 28.7 µM.
Test [6] is described as follows: qHTS for differential inhibitors of proliferation of Plasmodium falciparum line GB4 (AID 1816).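 Also: potency is read from the fitted curve at half-maximal effect; parasite growth measured after 72 h incubation.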 The following applies: Potency: Plasmodium falciparum GB4 proliferation inhibition; series mostly up to 28.7 µM.
Test [7] can be described thus: qHTS for differential inhibitors of proliferation of Plasmodium falciparum line D10 (AID 1877).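 Also: potency is read from the fitted curve at half-maximal effect; parasites grown with compound for 72 h before DNA staining.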 The following applies: series mostly up to 28.7 µM.
Test [8] is described as follows: qHTS for differential inhibitors of proliferation of Plasmodium falciparum line W2 (AID 1883).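 Also: potency is read from the fitted curve at half-maximal effect; parasites grown with compound for 72 h before lysis and staining.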 The following applies: Potency: Plasmodium falciparum W2 proliferation inhibition; series mostly up to 28.7 µM.
Test [9] in a line: qHTS for differential inhibitors of proliferation of Plasmodium falciparum line HB3 (AID 1886).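 Also: potency is read from the fitted curve at half-maximal effect; parasites grown with compound for 72 h before SYBR Green readout.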 The following applies: Potency: Plasmodium falciparum HB3 proliferation inhibition; series mostly up to 28.7 µM.
The target of test [10] is ATP-dependent DNA helicase Q1 (Homo sapiens) (UniProt P46063). Description: qHTS Validation Assay for Inhibitors of RecQ-Like Dna Helicase 1 (RECQ1) (AID 2353).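 Also: plate controls were DMSO vehicle for no effect and enzyme-free control for full effect.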 The following applies: recombinant RECQ1 helicase DNA unwinding assay; series mostly up to 25.6 µM. In short, it runs like this: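 RECQ1T1 50 nM; forked duplex (20 bp + 30-nt ss tails) 200 nM, ATP 2 mM final; pH 8.0, 2 mM MgCl2, 2.5 ug/ml poly(dI-dC); 15 min compound preincubation; discontinuous kinetic read over 2 h at RT.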

Test [11] can be described thus: Validation screen for small molecules that induce DNA re-replication in MCF 10A normal breast cells (AID 463097). Also: 0% is about no effect; nearly all actives have a fitted effect of over 60% in size. The following applies: MCF 10A cells, DNA re-replication phenotype imaging; series mostly up to 46.1 µM. In short, it runs like this: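 DNA re-replication was detected as a rise in nuclei with elevated Hoechst fluorescence after a 48 hr compound exposure of MCF 10A cells at 37 C.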

The nature of test [12]: Quantitative high throughput screen for delayed death inhibitors of the malarial parasite plastid, 96 hour incubation (AID 488745). Also: % is scaled to controls: 0 for no effect and ±100 for the full control effect; nearly all actives have a fitted effect of over 70% in size. The following applies: Plasmodium falciparum growth; series mostly up to 28.7 µM. In a few lines:
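Decreased firefly luciferase luminescence indicates inhibited growth of reporter-integrated P. falciparum after two generations (96 h, 37 C, 5% CO2). Infected erythrocytes at 0.1% parasitemia, 2% hematocrit, in Albumax-supplemented RPMI 1640.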

A short description of test [13]: Quantitative high throughput screen for delayed death inhibitors of the malarial parasite plastid, 48 hour incubation (AID 488752). Also: % is scaled to controls: 0 for no effect and ±100 for the full control effect; nearly all actives have a fitted effect of over 65% in size. The following applies: Plasmodium falciparum growth; series mostly up to 28.7 µM. In a few lines:
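One-generation (48 h) growth assay: a decrease in luciferase signal from an integrated reporter in P. falciparum-infected red cells (0.1% parasitemia, 2% hematocrit) after compound exposure at 37 C indicates parasite inhibition.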

Test [14] deals with M-phase phosphoprotein 8 (Homo sapiens) (UniProt Q99549). As to the kind of experiment: qHTS Validation Assay for Inhibitors for MPP8 Chromodomain Interactions with Methylated Histone Tails (AID 488949).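 Also: AlphaScreen signal from MPP8 chromodomain bound to biotinylated H3K9me3 peptide; top concentration of the series differs between compounds; % is scaled to controls: 0 for no effect and ±100 for the full control effect; nearly all actives have a fitted effect of over 55% in size.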 The following applies: AlphaScreen MPP8 binding to H3K9me3 peptide; series mostly up to 114 µM. In a few lines: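 Disruption of the preformed MPP8–trimethyl-H3K9 peptide complex (both 50 nM, 30 min, RT) is measured after 30 min compound exposure, using AlphaScreen proximity beads; aurintricarboxylic acid titration serves as plate control.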

The target in test [15] is Transient receptor potential cation channel subfamily V member 1 (Homo sapiens) (UniProt Q8NER1). As to the kind of experiment: HTS Assay for Compounds that Act as Enhancers of the Vanilloid Receptor 1 (AID 488979). Also: 0% is about no effect. The following applies: TRPV1-expressing cells, enhancer of channel activity, stimulated with capsaicin at EC20; series mostly up to 41.7 µM. In short, it runs like this: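 Calcium influx kinetics via Fluo-8 (480/520 nm) in TRPV1-expressing cells, 2000/well cultured overnight at 35.5C. Compound-alone read 3 min (agonist phase), followed by EC20 capsaicin challenge for 2 min (enhancer phase).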

Test [16] has as its target Galactokinase (Homo sapiens) (UniProt P51570). As to the kind of experiment: qHTS Validation Assay for Inhibitors of Human Galactokinase (GALK) (AID 493189). Also: 0% is about no effect. The following applies: purified human GALK enzyme activity, qHTS 7-point titration; series mostly up to 57.5 µM. In a few lines: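 Compounds were pin-transferred into ATP buffer, then GALK-galactose mix was added (final 5 nM enzyme, 100 uM galactose, 35 uM ATP). After 1 h at room temperature, remaining ATP was measured luminescently.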

Test [17] is described as follows: Validation screen for small molecules that induce DNA re-replication in SW480 colon adenocarcinoma cells (AID 504364). Also: 0% is about no effect. The following applies: DNA re-replication phenotype (high-content imaging); series mostly up to 46.1 µM. In a few lines: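 Image-based DNA content read-out: Hoechst stain 40 min, total nuclear fluorescence intensity (ex 405 nm, em 500-530 nm) after 48 h compound exposure of 250 SW480 cells/well at 37 C, 5% CO2, versus DMSO vehicle.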

For test [18], the target named is Voltage-gated inwardly rectifying potassium channel KCNH2 (Homo sapiens) (UniProt Q12809). Description: qHTS Assay for Small Molecule Inhibitors of the Human hERG Channel Activity (AID 588834).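 Also: top concentration of the series differs between compounds; % is scaled to controls: 0 for no effect and ±100 for the full control effect; lower thallium flux fluorescence means stronger hERG block; nearly all actives have a fitted effect of over 50% in size.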 The following applies: U2OS BacMam hERG, FluxOR thallium flux fluorescence; series mostly up to 46.1 µM. In short, it runs like this: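 Cells were infected with hERG-BacMam virus for 4 hrs at room temperature, grown overnight, then seeded at 2000/well. After dye loading and roughly 10 min compound treatment, thallium influx was triggered and fluorescence recorded.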

Test [19] has as its system Zika virus NS2B-NS3 protease. As to the kind of experiment: Primary screen GU AMC qHTS for Zika virus inhibitors (AID 1347154).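 Also: 0% = no-inhibitor control and -100% = no-enzyme control; nearly all actives have a fitted effect of over 70% in size.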 The following applies: Zika NS2B-NS3 unlinked protease, AMC fluorogenic substrate; series mostly up to 54.1 µM. In short, it runs like this: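 Fluorogenic AMC-substrate cleavage by noncovalent NS2B-NS3 protease complex (25 nM, pH 8.0 Tris buffer with Tween 20) followed for 15 minutes at room temperature (~20% conversion). Percent inhibition from ex340/em450 signal change, fitted by 4-parameter Hill equation.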

Records with an inconclusive call do not appear. Calls of active or inactive are those of the source. Unless noted, calls follow the shape of the dose curve; as a rule, active = well fitted curve in the direction sought with a large enough effect; inconclusive = small, poorly fitted or top-dose-only effect, or another doubt; inactive = no such curve, though single readings can be large; an effect the other way counts as inactive or inconclusive.

Voltage-gated inwardly rectifying potassium channel KCNH2 (Homo sapiens), sequence (Q12809 whole entry, looked up): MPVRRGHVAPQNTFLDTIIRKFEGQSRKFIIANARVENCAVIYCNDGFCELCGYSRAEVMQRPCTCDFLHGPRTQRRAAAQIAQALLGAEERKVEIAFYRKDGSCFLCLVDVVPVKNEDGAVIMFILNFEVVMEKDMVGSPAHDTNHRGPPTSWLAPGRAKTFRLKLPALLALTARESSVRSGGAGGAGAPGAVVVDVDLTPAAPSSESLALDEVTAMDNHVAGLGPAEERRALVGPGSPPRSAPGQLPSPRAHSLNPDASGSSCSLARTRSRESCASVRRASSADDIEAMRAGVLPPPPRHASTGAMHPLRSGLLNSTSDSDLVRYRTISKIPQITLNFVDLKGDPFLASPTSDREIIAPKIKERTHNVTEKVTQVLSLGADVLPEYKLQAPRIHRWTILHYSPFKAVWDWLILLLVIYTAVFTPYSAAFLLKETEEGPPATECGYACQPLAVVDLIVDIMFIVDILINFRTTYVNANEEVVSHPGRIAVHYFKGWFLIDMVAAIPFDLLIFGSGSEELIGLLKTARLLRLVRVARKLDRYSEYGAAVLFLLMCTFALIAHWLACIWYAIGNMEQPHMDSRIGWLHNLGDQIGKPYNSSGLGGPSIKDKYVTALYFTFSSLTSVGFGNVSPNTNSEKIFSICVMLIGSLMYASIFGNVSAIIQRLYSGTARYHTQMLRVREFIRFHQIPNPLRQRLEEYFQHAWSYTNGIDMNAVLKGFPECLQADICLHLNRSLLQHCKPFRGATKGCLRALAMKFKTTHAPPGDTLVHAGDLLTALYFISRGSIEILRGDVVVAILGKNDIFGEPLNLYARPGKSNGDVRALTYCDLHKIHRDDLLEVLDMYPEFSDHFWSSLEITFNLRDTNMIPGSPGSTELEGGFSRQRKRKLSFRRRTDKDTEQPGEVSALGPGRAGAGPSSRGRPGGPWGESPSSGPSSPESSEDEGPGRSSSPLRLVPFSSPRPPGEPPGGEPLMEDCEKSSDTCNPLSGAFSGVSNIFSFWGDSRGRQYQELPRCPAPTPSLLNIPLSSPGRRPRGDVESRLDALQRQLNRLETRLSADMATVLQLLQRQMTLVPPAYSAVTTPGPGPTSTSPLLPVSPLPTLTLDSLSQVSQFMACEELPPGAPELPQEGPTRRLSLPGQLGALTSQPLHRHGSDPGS
M-phase phosphoprotein 8 (Homo sapiens), sequence (Q99549 whole entry, looked up): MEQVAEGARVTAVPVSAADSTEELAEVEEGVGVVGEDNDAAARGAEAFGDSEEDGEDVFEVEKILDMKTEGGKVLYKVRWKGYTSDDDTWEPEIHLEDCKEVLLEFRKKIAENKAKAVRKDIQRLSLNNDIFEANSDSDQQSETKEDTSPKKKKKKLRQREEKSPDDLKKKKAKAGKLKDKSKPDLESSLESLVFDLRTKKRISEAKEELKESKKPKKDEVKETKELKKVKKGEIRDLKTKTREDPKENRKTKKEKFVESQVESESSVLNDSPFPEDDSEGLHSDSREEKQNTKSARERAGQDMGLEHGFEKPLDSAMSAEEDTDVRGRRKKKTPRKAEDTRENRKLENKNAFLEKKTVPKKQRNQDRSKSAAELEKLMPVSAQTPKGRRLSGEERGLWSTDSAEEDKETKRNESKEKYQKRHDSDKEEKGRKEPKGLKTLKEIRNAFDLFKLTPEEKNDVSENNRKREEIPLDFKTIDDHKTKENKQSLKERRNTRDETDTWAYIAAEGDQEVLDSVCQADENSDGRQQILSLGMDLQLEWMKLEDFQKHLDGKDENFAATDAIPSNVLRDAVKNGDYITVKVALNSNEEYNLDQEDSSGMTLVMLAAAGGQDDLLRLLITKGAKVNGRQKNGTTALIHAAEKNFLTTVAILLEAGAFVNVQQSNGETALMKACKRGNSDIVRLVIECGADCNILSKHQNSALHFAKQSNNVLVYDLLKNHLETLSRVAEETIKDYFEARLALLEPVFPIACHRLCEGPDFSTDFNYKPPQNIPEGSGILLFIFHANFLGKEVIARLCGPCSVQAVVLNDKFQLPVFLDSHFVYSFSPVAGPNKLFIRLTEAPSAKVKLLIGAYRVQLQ
ATP-dependent DNA helicase Q1 (Homo sapiens), sequence (P46063 whole entry, looked up): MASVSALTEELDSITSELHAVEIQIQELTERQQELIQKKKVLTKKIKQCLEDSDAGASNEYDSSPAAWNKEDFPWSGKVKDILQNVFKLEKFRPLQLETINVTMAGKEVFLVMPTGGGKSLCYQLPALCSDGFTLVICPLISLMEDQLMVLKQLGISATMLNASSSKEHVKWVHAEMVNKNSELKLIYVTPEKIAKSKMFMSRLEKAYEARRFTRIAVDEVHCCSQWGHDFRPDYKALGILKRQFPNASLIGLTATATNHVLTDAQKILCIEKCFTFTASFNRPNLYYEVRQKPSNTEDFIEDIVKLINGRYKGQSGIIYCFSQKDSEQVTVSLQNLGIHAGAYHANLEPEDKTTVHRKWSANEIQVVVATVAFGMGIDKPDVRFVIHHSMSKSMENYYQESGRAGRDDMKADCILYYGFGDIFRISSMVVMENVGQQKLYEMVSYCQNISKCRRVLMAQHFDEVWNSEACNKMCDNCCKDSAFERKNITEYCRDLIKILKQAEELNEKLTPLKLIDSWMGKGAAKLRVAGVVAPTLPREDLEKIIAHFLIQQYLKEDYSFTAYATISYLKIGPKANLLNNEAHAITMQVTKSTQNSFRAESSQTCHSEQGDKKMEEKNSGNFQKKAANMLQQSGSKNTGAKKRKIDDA
Galactokinase (Homo sapiens), sequence (P51570 whole entry, looked up): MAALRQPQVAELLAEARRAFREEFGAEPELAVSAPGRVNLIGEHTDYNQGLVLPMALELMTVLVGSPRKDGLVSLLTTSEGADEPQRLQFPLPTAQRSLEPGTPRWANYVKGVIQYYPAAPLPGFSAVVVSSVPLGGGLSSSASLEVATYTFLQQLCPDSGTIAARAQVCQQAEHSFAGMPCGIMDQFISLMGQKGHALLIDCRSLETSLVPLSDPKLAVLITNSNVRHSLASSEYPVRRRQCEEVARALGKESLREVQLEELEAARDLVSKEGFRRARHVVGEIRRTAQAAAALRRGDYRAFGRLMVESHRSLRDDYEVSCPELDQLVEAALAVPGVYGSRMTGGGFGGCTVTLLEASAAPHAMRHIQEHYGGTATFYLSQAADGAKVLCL
Transient receptor potential cation channel subfamily V member 1 (Homo sapiens), sequence (Q8NER1 whole entry, looked up): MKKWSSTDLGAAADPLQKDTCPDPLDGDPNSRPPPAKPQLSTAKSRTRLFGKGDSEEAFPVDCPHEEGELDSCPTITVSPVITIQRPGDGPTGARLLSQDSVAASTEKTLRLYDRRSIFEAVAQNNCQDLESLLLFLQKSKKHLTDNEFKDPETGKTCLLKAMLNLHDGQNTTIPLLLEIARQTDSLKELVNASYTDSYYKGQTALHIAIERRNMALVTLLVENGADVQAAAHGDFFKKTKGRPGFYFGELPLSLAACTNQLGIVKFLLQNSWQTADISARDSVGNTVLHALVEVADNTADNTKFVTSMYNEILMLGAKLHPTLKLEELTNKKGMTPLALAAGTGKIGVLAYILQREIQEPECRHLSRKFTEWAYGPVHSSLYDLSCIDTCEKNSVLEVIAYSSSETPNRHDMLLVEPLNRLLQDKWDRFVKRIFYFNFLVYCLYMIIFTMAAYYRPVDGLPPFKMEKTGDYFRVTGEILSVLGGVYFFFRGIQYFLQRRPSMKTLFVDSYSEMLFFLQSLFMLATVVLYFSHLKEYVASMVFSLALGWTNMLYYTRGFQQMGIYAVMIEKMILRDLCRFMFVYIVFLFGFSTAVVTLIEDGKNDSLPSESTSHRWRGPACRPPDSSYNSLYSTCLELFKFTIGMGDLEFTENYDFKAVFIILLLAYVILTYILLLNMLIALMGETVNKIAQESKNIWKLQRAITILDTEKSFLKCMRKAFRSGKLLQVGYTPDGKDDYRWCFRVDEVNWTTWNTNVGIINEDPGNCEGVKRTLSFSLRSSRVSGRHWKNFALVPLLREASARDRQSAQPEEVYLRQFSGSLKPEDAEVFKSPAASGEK

For the compound `C/C=C1\C(=O)CC2C3CCC4=CC(=O)CC[C@]4(C)C3CC[C@]12C` (stereo partly specified), the compound was classed as inactive in test [1], in test [15], in [16] and in test [17]. The activity change, negative = inhibition in test [2] (at 57.5 µM (top of the series)) was 1.38% (inactive). The max response in test [2] (measured here: cell count channel max response) came to 72.1%; in test [2] (measured here: lipid channel max response), 74.6%. Also, the Potency entry in test [3], in test [4], in test [10], in [11], in test [12] and in [13] was “inactive” throughout. In addition, the Potency result in test [14], in test [18] and in [19] was “inactive” throughout. For the same compound, the Potency is 11.2 µM (active) in test [5]; 14.1 µM (active) in [6]; 10 µM (active) in [7]; 7.08 µM (active) in test [8]; 11.2 µM (active) in test [9].

The values are drawn from PubChem BioAssay (NCATS).
